# Compound activity from PubChem.
# A selection: hits, their analogues and other compounds. The true share with any hit is near 10%.
# Pf growth 48h – inhibits P. falciparum growth in the first generation, 48 h; P. falciparum luciferase growth in erythrocytes, 48 h; hit rate 5.9% among 310,000; AID 504832; Potency, µM (doses to about 28.7 µM), without a hit: at the highest dose activity change, negative = inhibition, most hits filed as inhibitors; note: potency is the fitted concentration of half-maximal effect; % is set by controls: 0 for no effect and ±100 for the full control effect
#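 A one-generation exposure of luciferase-tagged malaria parasites in RPMI 1640/Albumax erythrocyte culture, 37 C and 5% CO2. Inhibition is inferred from decreased luminescence after adding detection reagent.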
# Pf growth 96h – P. falciparum growth inhibition at 96 hours | P. falciparum luciferase reporter growth, 96 h | Potency, µM (highest dose often 28.7 µM), for the others: top-dose activity change, negative = inhibition, actives largely listed as inhibitors | hit rate 6.9% among 320,000 | AID 504834; note: potency is the fitted concentration of half-maximal effect; % is set by controls: 0 for no effect and ±100 for the full control effect
#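 96 h incubation, 37 C, 5% CO2, of luciferase-reporter P. falciparum-infected RBCs (2% hematocrit, 0.05% parasitemia final) with test compounds; endpoint luminescence.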
# NS1 inh – inhibitors of influenza NS1 protein function. hit rate 0.4% among 270,000. Potency, µM (series often up to 46.1 µM), inactives show at the top dose activity, positive = more growth. AID 2326; calls by dose curve; note: potency is the fitted concentration of half-maximal effect; actives are rising curves; nearly all actives have a fitted effect of over 50% in size
#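 OD600 was taken as the measure of yeast growth restored by compound in an NS1-expressing S. cerevisiae strain. Cells had been washed out of glucose medium and diluted 1:100 into galactose -URA medium, pH 6.0.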
# SARS PLP yeast – inhibitors of SARS-CoV papain-like protease in yeast | hit rate 0.19% among 330,000 | AID 485353 | Potency, µM (doses to about 32.9 µM), without a hit: top-dose activity, positive = growth rescue, usual class: activators | S. cerevisiae expressing SARS-CoV PLpro, growth rescue; calls by dose curve; note: potency is the fitted concentration of half-maximal effect; 0% is about no effect; nearly all actives have a fitted effect of over 55% in size
# CLK4 cf ADPGlo – confirmation of inhibitors of human CDC-like kinase 4; shares compounds with Pf growth 48h; recombinant Clk4, RS peptide, ADP-Glo luminescence; Potency, µM (doses to about 80 µM), for inactives: top-dose activity, negative = inhibition, actives largely listed as inhibitors; hit rate 80% among 65; AID 1969
# Target sequence (Q9HAZ1 whole entry, looked up): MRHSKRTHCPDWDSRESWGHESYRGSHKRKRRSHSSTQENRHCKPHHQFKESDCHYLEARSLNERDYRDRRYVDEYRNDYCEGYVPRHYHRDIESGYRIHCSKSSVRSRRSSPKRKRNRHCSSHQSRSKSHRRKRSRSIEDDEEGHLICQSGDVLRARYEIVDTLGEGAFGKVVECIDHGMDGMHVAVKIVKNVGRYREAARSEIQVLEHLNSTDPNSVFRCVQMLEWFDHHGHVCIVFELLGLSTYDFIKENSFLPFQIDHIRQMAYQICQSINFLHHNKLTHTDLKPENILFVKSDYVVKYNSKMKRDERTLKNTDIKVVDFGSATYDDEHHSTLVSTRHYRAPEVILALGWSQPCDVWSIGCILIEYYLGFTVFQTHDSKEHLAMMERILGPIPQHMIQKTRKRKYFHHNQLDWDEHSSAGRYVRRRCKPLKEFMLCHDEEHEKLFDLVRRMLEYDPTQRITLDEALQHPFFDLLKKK
# CLK4 ADP FP – confirmation of human CDC-like kinase 4 (CLK4) inhibitors; shares compounds with Pf growth 48h; recombinant Clk4, ADP Transcreener FP, RS peptide; Potency, µM (highest dose often 80 µM), for inactives: at the top dose activity, negative = inhibition, hits mostly inhibitors; hit rate 70% among 65; AID 1983
# Numbers without * were called inactive; ? = inconclusive; nt = no result given. Unless noted, calls come from the whole dose curve; as a rule, active = well fitted curve in the direction sought with a large enough effect; inconclusive = small, poorly fitted or top-dose-only effect, or another doubt; inactive = no such curve, though single readings can be large; an effect the other way counts as inactive or inconclusive.
SMILES,Pf growth 48h,Pf growth 96h,NS1 inh,SARS PLP yeast,CLK4 cf ADPGlo,CLK4 ADP FP
CCOc1ccc(N2CC(C(=O)NCc3ccc4c(c3)OCO4)CC2=O)cc1 (stereo unspecified),-4%,?,-1%,-1%,nt,nt
COc1cccc(-c2ccc3ncnc(N(C)Cc4ccco4)c3c2)c1,?,15µM*,nt,-5%,0.35µM*,0.45µM*
Cc1csc(CNc2ncnc3ccc(-c4ccc5c(c4)OCO5)cc23)c1,10µM*,3.3µM*,nt,5%,0.16µM*,0.16µM*
O=C(CN(C(=O)CNC(=O)c1ccco1)c1ccc(F)cc1)NC1CCCC1,-1%,6%,8%,-1%,nt,nt
CC(=O)N1C(=O)N(C)C2C1N(C)C(=O)N2C(C)=O (stereo unspecified),1%,?,2%,6%,nt,nt
Fc1ccc(C(c2nnnn2C2CCCC2)N2CCc3ccccc32)cc1 (stereo unspecified),?,?,-2%,-11%,nt,nt
Fc1cccc(CNc2ncnc3ccc(-c4cccc(Cl)c4)cc23)c1,6.6µM*,2.9µM*,nt,-7%,7.1µM*,13µM*
Fc1cccc(CNc2ncnc3ccc(-c4ccoc4)cc23)c1,?,?,nt,6%,3.5µM*,3.5µM*
Cc1cccc(CNc2ncnc3ccc(-c4ccc5c(ccn5C)c4)cc23)c1,3.3µM*,1.9µM*,nt,-6%,?,?
